# Assay results published in PubChem BioAssay (NCATS).
# “And” between values parts separate entries of the source, which are not always exact repeats. Identical values can stand only once. Records with an inconclusive call do not appear. A call without a number means that no potency is given here. The source made the active and inactive calls. Calls follow the shape of the dose curve; as a rule, active = well fitted curve in the direction sought with a large enough effect; inconclusive = small, poorly fitted or top-dose-only effect, or another doubt; inactive = no such curve, though single readings can be large; an effect the other way counts as inactive or inconclusive.
# Columns and labels:
# [1] = qHTS of pediatric cancer cell lines to identify multiple opportunities for drug repurposing: Confirmatory screen for MG 63 (6-TG R) cells (AID 1347119); also: nearly all actives have a fitted effect of over 55% in size
# Outline: (§1)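 Cells (500-1,000/well) rested 5 h, then received compounds for 48 h; metabolically active cells were measured by CellTiter-Glo luminescence. Final concentrations spanned up to 46 µM (MIPE, 11-point) or 0.59 nM-46 µM (NPC, 8-point) in primary screens, 11-point in follow-ups.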
# [2] = qHTS of pediatric cancer cell lines to identify multiple opportunities for drug repurposing: Confirmatory screen for control Hh wild type fibroblast cells (AID 1347121); also: nearly all actives have a fitted effect of over 70% in size
# Outline: as §1
# [3] = qHTS of pediatric cancer cell lines to identify multiple opportunities for drug repurposing: Confirmatory screen for Rh30 cells (AID 1347126); also: nearly all actives have a fitted effect of over 55% in size
# Outline: as §1
# [4] = qHTS of pediatric cancer cell lines to identify multiple opportunities for drug repurposing: Confirmatory screen for Saos-2 cells (AID 1347127); also: nearly all actives have a fitted effect of over 60% in size
# Outline: as §1
# [5] = qHTS of pediatric cancer cell lines to identify multiple opportunities for drug repurposing: Confirmatory screen for OHS-50 cells (AID 1347128);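 also: compound exposure lasted 48 h at 37 degrees C; nearly all actives have a fitted effect of over 55% in size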
# Outline: as §1
# [6] = qHTS of pediatric cancer cell lines to identify multiple opportunities for drug repurposing: Confirmatory screen for SK-N-SH cells (AID 1347129);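 also: cells exposed to compound for 48 h before viability read; nearly all actives have a fitted effect of over 60% in size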
# Outline: as §1
# [7] = qHTS of pediatric cancer cell lines to identify multiple opportunities for drug repurposing: Confirmatory screen for U-2 OS cells (AID 1347122); also: nearly all actives have a fitted effect of over 65% in size
# Outline: as §1
# [8] = qHTS of pediatric cancer cell lines to identify multiple opportunities for drug repurposing: Confirmatory screen for Rh41 cells (AID 1347123);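 also: 48 h compound exposure; nearly all actives have a fitted effect of over 60% in size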
# Outline: as §1
# [9] = target: N-terminal Xaa-Pro-Lys N-methyltransferase 1 (Homo sapiens) (UniProt Q9BV86); test: qHTS Assay for Inhibitors of N-terminal methyltransferase 1 (NTMT1): LOPAC validation of the NTMT1 SAHH-coupled ThioGlo3 Assay (AID 1347143);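 also: SAH from peptide methylation measured as thiol fluorescence via SAHH coupling and ThioGlo3; nearly all actives have a fitted effect of over 70% in size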
# Outline: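 NTMT1 125nM + cpds (various conc.), 1 min RT; add SAM 100uM/SAHH 10uM/ThioGlo3 15uM (addition mix). SAHH-coupled thiol detection, Ex340/Em450, t0 and 30 min RT; signal normalized to background. LOPAC 1280-cpd pilot.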
# Furin (Homo sapiens) = Furin (Homo sapiens) (UniProt P09958); test: Furin counterscreen qHTS for Zika virus inhibitors (AID 1347149); also: nearly all actives have a fitted effect of over 70% in size
# Outline: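 Counterscreen measures cleavage of 2 microM BOC-RVRR-AMC, below its ~15 microM Km, by 5 nM full-length human furin at pH 7.0 after a 15-min compound preincubation. Inhibition derives from the 15-min fluorescence increase at 37C.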
# Potency is read from the fitted curve at half-maximal effect.
# Chain of Furin (Homo sapiens) (P09958 whole entry, looked up): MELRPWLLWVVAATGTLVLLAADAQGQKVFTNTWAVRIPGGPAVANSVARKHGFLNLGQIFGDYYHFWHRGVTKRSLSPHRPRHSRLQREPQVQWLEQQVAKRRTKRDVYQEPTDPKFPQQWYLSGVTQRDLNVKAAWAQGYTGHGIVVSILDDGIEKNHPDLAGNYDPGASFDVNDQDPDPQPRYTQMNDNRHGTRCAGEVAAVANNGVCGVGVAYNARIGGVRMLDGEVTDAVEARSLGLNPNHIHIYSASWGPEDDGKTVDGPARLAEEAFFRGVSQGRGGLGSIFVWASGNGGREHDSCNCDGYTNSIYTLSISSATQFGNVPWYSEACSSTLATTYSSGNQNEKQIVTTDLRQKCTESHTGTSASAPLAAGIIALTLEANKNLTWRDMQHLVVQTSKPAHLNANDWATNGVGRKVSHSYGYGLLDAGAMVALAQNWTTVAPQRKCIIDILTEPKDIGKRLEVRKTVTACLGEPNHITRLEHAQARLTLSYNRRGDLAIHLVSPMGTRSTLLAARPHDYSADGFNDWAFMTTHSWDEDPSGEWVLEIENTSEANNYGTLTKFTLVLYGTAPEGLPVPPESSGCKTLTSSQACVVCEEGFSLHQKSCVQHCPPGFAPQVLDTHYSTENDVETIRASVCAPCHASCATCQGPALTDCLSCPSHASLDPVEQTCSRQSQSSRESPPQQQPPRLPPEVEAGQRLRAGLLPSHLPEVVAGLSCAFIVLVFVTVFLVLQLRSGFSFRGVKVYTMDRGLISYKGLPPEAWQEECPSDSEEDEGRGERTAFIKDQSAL
# Chain of N-terminal Xaa-Pro-Lys N-methyltransferase 1 (Homo sapiens) (Q9BV86 whole entry, looked up): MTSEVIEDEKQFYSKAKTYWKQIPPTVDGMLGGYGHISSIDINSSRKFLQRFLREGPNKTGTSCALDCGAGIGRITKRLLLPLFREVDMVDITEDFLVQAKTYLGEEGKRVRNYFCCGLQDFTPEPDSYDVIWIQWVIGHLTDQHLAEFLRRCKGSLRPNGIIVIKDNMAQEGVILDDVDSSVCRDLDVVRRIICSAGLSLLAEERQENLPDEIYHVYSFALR
structure (smiles),measurement,setting,value
CC(C)C[C@H](NC(=O)[C@H](CCc1ccccc1)NC(=O)CN1CCOCC1)C(=O)N[C@@H](Cc1ccccc1)C(=O)N[C@@H](CC(C)C)C(=O)[C@@]1(C)CO1,Potency,[1],0.0657 µM (active)
same,Potency,[2],0.737 µM (active)
same,Potency,[3],0.117 µM (active)
same,Potency,[4],0.117 µM (active)
same,Potency,[5],0.208 µM (active)
same,Potency,[6],0.209 µM (active)
CC1CC2C3CCC4=CC(=O)C=C[C@]4(C)[C@@]3(F)[C@@H](O)C[C@]2(C)[C@@]1(O)C(=O)CO (some centres undefined),Potency,[1],inactive
same,Potency,[2],inactive
same,Potency,[7],inactive
same,Potency,[8],inactive
same,Potency,[4],inactive
same,Potency,[5],inactive
same,Potency,[6],inactive
same,Potency,[9],inactive
COc1cc([C@@H]2c3cc4c(cc3[C@H](O)[C@H]3COC(=O)[C@H]23)OCO4)cc(OC)c1OC,Potency,[1],0.0329 µM (active)
same,Potency,[2],inactive
same,Potency,[7],0.0737 µM (active)
same,Potency,[3],inactive
same,Potency,[4],0.0414 µM (active)
same,Potency,[6],inactive
COc1cc(NCc2ccc3nc(N)nc(N)c3c2C)cc(OC)c1OC,Potency,[1],20.8 µM (active)
same,Potency,[2],inactive
same,Potency,[7],inactive
same,Potency,[3],4.65 µM (active)
same,Potency,[4],10.4 µM (active)
same,Potency,[5],3.69 µM (active)
same,Potency,[6],4.69 µM (active)
same,Potency,Furin (Homo sapiens),17.1 µM (active)
CC(C)(C#N)c1cc(Cn2cncn2)cc(C(C)(C)C#N)c1,Potency,[1],inactive
same,Potency,[2],inactive
same,Potency,[7],inactive
same,Potency,[8],inactive
same,Potency,[3],inactive
same,Potency,[4],inactive
same,Potency,[5],inactive
same,Potency,[6],inactive
COc1cc2c(Nc3ccc(Br)cc3F)ncnc2cc1OCC1CCN(C)CC1,Potency,[1],inactive
same,Potency,[2],inactive
same,Potency,[7],inactive
same,Potency,[8],16.5 µM (active)
same,Potency,[4],inactive
same,Potency,[6],16.6 µM (active)
S=P(N1CC1)(N1CC1)N1CC1,Potency,[1],inactive
same,Potency,[2],inactive
same,Potency,[7],inactive
same,Potency,[3],inactive
same,Potency,[4],inactive
same,Potency,[5],inactive
COc1cc2nc(N3CCCN(C)CC3)nc(NC3CCN(Cc4ccccc4)CC3)c2cc1OC,Potency,[1],inactive
same,Potency,[2],inactive
same,Potency,[8],0.261 µM (active)
same,Potency,[3],0.147 µM (active)
same,Potency,[5],18.5 µM (active)
same,Potency,[6],8.33 µM (active)
same,Potency,[9],inactive
CC(C)(C)C(=O)OCOP(=O)(COCCn1cnc2c(N)ncnc21)OCOC(=O)C(C)(C)C,Potency,[1],5.22 µM (active)
same,Potency,[7],inactive
same,Potency,[8],20.8 µM (active)
same,Potency,[4],14.7 µM (active)
same,Potency,[5],16.5 µM (active)
same,Potency,[6],inactive
COC(=O)Nc1nc2ccc(C(=O)c3ccccc3)cc2[nH]1,Potency,[2],inactive
same,Potency,[7],1.85 µM (active)
same,Potency,[3],inactive
same,Potency,[5],2.93 µM (active)
same,Potency,[6],inactive
same,Potency,Furin (Homo sapiens),inactive
CCCCS(=N)(=O)CCC(N)C(=O)O (centres undefined),Potency,[9],inactive
OCc1ccc(-c2nn(Cc3ccccc3)c3ccccc23)o1,Potency,[9],28.2 µM (active)
same,Potency,Furin (Homo sapiens),27.1 µM (active)
CO[C@@]12[C@H](COC(N)=O)C3=C(C(=O)C(C)=C(N)C3=O)N1C[C@@H]1N[C@@H]12,Potency,[8],7.37 µM (active)
same,Potency,[3],9.27 µM (active)
same,Potency,[6],14.8 µM (active)
CC1=C(C(=O)O)N2C(=O)[C@@H](NC(=O)C(N)c3ccccc3)[C@H]2SC1 (some centres undefined),Potency,[9],inactive
N=C(N)c1ccc(OCCCCCOc2ccc(C(=N)N)cc2)cc1,Potency,[1],11.7 µM (active)
same,Potency,[5],inactive
same,Potency,[6],inactive
NC(=O)c1ccc2[nH]ccc2c1,Potency,[9],inactive
N[C@@H](Cc1ccc(O)c(O)c1)C(=O)O,Potency,[9],50.1 µM (active)
C[C@@H]1C[C@H]2[C@@H]3CCC4=CC(=O)C=C[C@]4(C)[C@@]3(Cl)[C@@H](O)C[C@]2(C)[C@@]1(OC(=O)c1ccco1)C(=O)CCl,Potency,[2],inactive
same,Potency,[7],3.29 µM (active)
same,Potency,[8],1.04 µM (active)
same,Potency,[4],4.14 µM (active)
same,Potency,[5],11.7 µM (active)
same,Potency,[6],14.8 µM (active)
C[C@@H](CN1CC(=O)NC(=O)C1)N1CC(=O)NC(=O)C1,Potency,[2],inactive
same,Potency,[7],inactive
same,Potency,[8],inactive
same,Potency,[3],inactive
same,Potency,[4],inactive
same,Potency,[5],inactive
same,Potency,[6],inactive
CCOC(=O)c1ccc(C#Cc2ccc3c(c2)C(C)(C)CCS3)nc1,Potency,[2],inactive
same,Potency,[4],inactive
same,Potency,[5],inactive
same,Potency,[6],inactive
CNC(=O)c1cc(Oc2ccc(NC(=O)Nc3ccc(Cl)c(C(F)(F)F)c3)cc2)ccn1,Potency,[4],inactive
same,Potency,[5],18.5 µM (active)
same,Potency,[6],20.9 µM (active)
same,Potency,Furin (Homo sapiens),inactive
NC(=O)c1cccc(N)c1,Potency,[9],inactive
COc1ccc(C(=O)CC(=O)c2ccc(C(C)(C)C)cc2)cc1,Potency,[2],inactive
same,Potency,[7],inactive
same,Potency,[8],inactive
same,Potency,[3],inactive
same,Potency,[4],inactive
same,Potency,[5],inactive
same,Potency,[6],inactive
Cc1cccc(N(C)C(=S)Oc2ccc3ccccc3c2)c1,Potency,[2],inactive
same,Potency,[3],inactive
same,Potency,[4],inactive
same,Potency,[5],inactive
same,Potency,[6],inactive
O=C(O)C1CCCN(CCC=C(c2ccccc2)c2ccccc2)C1 (centres undefined),Potency,[9],inactive
CCCc1nc(C)c2c(=O)[nH]c(-c3cc(S(=O)(=O)N4CCN(CC)CC4)ccc3OCC)nn12,Potency,Furin (Homo sapiens),inactive
O=C(O)c1cn(C2CC2)c2cc(N3CCNCC3)c(F)cc2c1=O,Potency,Furin (Homo sapiens),24.1 µM (active)
COc1c(N2CCNC(C)C2)c(F)cc2c(=O)c(C(=O)O)cn(C3CC3)c12 (centres undefined),Potency,Furin (Homo sapiens),24.1 µM (active) and 27.1 µM (active)
CCN1CCCC1CNC(=O)c1cc(S(N)(=O)=O)ccc1OC (centres undefined),Potency,[9],56.2 µM (active)
CCn1cc(C(=O)O)c(=O)c2cc(F)c(N3CCNCC3)cc21,Potency,Furin (Homo sapiens),17.1 µM (active)
CC(C(=O)O)c1ccc2c(c1)CC(=O)c1ccccc1S2 (centres undefined),Potency,[2],inactive
same,Potency,[7],inactive
same,Potency,[8],inactive
same,Potency,[3],inactive
same,Potency,[4],inactive
same,Potency,[5],inactive
same,Potency,[6],inactive
O=C(O)c1ccc(-n2nc(-c3ccccc3O)nc2-c2ccccc2O)cc1,Potency,Furin (Homo sapiens),inactive
CNC1CCCN(c2c(F)cc3c(=O)c(C(=O)O)cn(C4CC4)c3c2OC)C1 (centres undefined),Potency,Furin (Homo sapiens),7.62 µM (active) and 24.1 µM (active)
CC(=O)[C@H]1CC[C@H]2[C@@H]3CCC4=CC(=O)CC[C@]4(C)[C@H]3CC[C@]12C,Potency,[8],18.5 µM (active)
same,Potency,[5],26.1 µM (active)
CC(C)(Sc1cc(C(C)(C)C)c(O)c(C(C)(C)C)c1)Sc1cc(C(C)(C)C)c(O)c(C(C)(C)C)c1,Potency,Furin (Homo sapiens),inactive
COc1ccc(-c2ccc3cc(C(=O)O)ccc3c2)cc1C12CC3CC(CC(C3)C1)C2,Potency,[2],inactive
same,Potency,[7],0.0827 µM (active)
same,Potency,[8],inactive
same,Potency,[6],inactive
same,Potency,Furin (Homo sapiens),inactive
COc1nc(N)nc2c1ncn2[C@@H]1O[C@H](CO)[C@@H](O)[C@@H]1O,Potency,[2],inactive
same,Potency,[7],inactive
same,Potency,[8],16.5 µM (active)
same,Potency,[4],inactive
same,Potency,[5],inactive
same,Potency,[6],inactive
CS(=O)(=O)c1ccc([C@@H](O)[C@@H](CO)NC(=O)C(Cl)Cl)cc1,Potency,[2],inactive
same,Potency,[7],inactive
same,Potency,[8],inactive
same,Potency,[3],inactive
same,Potency,[5],inactive
same,Potency,[6],inactive
O=C(NCC1CN(c2ccc(N3CCOCC3=O)cc2)C(=O)O1)c1ccc(Cl)s1 (centres undefined),Potency,[2],inactive
same,Potency,[7],inactive
same,Potency,[3],inactive
same,Potency,[6],inactive
NC(=O)c1cccnc1,Potency,[2],inactive
same,Potency,[7],inactive
same,Potency,[8],inactive
same,Potency,[3],inactive
same,Potency,[4],inactive
same,Potency,[5],inactive
same,Potency,[6],inactive
